Experimental data taken from PubChem BioAssay.
Active and inactive are the calls of the source.

Columns and labels:
[1] = tested on: Plasmodium falciparum Sir2 (PF13_0152, Sir2A); assay: pfSir2 binders on small-molecule microarrays, primary screen, biochemical, small-molecule microarray, 635 nm fluorescence (AID 1098); conditions: small-molecule microarray binding, fluorescence 635 nm; higher = more signal;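 note: score merges spot fluorescence intensity with its signal-to-noise ratio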
[2] = small-molecule microarray binders of probe aDKK1, primary screen, biochemical, biotinylated probe, 635/667 nm fluorescence (AID 1099); conditions: higher = more signal;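 note: score merges 667nm spot fluorescence with signal to noise across triplicate slides; reference of the scale not given here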
[3] = small-molecule microarray binders of probe aCHRDL2, primary screen, biochemical, biotinylated probe, 635/667 nm fluorescence (AID 1100); conditions: higher = more signal
[4] = splicing luciferase reporter signal modulators, primary screen, spliceosome inhibition project, cell-based, HEK293, splice +/- reporter (AID 1101); conditions: luminescence, 24 h, higher = more signal, called active from +8 up or from −8 down;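 note: HEK293 cells carrying a splicing-competent luciferase reporter gene; test concentration not given here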
[5] = target: Fibroblast growth factor 10 (Homo sapiens) (UniProt O15520); assay: FGF10 binders on small-molecule microarrays, primary screen, biochemical, small-molecule microarray, 635 nm fluorescence (AID 1102); conditions: FGF10 binding, fluorescence 635 nm, higher = more signal
Fibroblast growth factor 10 (Homo sapiens), sequence (O15520 whole entry, looked up): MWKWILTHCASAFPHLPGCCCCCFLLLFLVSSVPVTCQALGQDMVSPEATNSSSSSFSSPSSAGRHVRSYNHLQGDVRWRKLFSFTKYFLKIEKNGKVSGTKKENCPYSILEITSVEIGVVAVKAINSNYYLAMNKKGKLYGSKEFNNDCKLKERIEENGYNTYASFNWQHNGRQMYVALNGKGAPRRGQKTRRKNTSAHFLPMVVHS

[6] = tested on: glycogen synthase kinase-3 (GSK3A per assay name; protocol says GSK3B); assay: GSK3 binders on small-molecule microarrays, primary screen, biochemical, small-molecule microarray, 635 nm fluorescence, GSK3A (AID 1103); conditions: small-molecule microarray binding, fluorescence 635 nm; higher = more signal; note: the record names both GSK3A and GSK3B
[7] = target: Epidermal growth factor receptor (Homo sapiens) (UniProt P00533); assay: EGFR binders on small-molecule microarrays, primary screen, biochemical, small-molecule microarray, 635 nm fluorescence (AID 1104); conditions: EGFR binding, higher = more signal;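 note: score merges 667 nm emission intensity with spot signal to noise over triplicate slides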
Epidermal growth factor receptor (Homo sapiens), sequence (P00533 whole entry, looked up): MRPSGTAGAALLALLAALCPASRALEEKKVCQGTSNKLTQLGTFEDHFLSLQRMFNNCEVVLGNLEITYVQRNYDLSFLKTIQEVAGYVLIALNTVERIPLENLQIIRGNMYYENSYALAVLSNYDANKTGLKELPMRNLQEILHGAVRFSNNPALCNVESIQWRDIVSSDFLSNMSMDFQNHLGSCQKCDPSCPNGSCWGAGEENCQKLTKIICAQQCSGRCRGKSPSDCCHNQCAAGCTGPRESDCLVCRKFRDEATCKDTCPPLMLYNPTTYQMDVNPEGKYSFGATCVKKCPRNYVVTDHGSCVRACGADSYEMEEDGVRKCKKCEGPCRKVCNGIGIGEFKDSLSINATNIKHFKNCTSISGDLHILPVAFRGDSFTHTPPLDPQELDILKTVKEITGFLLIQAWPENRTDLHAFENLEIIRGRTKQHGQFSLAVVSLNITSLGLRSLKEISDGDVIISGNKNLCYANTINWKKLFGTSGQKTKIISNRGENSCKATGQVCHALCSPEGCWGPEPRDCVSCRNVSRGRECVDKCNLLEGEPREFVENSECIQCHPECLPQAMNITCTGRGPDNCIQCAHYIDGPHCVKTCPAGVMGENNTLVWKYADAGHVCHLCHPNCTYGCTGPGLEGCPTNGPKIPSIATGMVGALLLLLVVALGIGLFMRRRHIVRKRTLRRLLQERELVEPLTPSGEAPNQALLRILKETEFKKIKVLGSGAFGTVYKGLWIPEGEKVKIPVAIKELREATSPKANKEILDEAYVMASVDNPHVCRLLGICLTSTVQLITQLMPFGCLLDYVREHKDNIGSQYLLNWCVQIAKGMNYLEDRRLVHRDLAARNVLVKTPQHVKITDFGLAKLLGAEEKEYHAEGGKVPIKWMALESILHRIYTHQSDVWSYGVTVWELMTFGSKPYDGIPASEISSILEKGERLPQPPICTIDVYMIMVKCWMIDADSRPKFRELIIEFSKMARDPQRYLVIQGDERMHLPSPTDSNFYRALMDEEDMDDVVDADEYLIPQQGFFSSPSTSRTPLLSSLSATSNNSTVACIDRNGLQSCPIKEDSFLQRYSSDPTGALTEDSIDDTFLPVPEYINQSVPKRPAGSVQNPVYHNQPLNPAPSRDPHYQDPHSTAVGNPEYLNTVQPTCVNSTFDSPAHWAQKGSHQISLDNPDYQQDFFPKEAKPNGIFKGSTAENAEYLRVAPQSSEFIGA

[8] = target: Follistatin-related protein 3 (Homo sapiens) (UniProt O95633); assay: FSTL3 binders on small-molecule microarrays, primary screen, biochemical, small-molecule microarray, 635 nm fluorescence (AID 1105); conditions: FSTL3 binding, higher = more signal;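 note: score merges emission near 667 nm and signal to noise per printed spot across three slides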
Follistatin-related protein 3 (Homo sapiens), sequence (O95633 whole entry, looked up): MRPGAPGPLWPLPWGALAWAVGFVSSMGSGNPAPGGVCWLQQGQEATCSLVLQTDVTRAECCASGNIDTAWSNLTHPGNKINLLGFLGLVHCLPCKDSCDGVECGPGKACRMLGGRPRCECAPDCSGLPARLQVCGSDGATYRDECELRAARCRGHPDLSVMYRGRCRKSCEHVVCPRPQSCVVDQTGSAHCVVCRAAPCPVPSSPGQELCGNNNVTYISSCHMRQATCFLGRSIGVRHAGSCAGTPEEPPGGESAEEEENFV

[9] = target: Dickkopf-related protein 1 (Homo sapiens) (UniProt O94907); assay: DKK1 binders on small-molecule microarrays, primary screen, biochemical, small-molecule microarray, 635 nm fluorescence scan (AID 1106); conditions: DKK1 binding, higher = more signal;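 note: score merges emission near 667 nm with signal to noise over three replicate slides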
Dickkopf-related protein 1 (Homo sapiens), sequence (O94907 whole entry, looked up): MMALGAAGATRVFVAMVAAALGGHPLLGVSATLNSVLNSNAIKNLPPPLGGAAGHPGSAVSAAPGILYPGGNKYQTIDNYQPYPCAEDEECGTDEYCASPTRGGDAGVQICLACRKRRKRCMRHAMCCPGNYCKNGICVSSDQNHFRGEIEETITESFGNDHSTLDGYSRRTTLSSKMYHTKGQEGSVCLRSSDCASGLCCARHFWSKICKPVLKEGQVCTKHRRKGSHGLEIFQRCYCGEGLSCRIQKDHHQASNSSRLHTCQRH

[10] = tested on: Inhibin beta A chain (activin A); assay: INHBA (activin A) binders on microarrays, primary screen, biochemical, small-molecule microarray, 635 nm fluorescence scan (AID 1107); conditions: small-molecule microarray binding, higher = more signal;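 note: mouse activin A protein probed at 4.33 µg/mL on printed slides; score merges bound-protein fluorescence near 667 nm with spot signal-to-noise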

SMILES	composite z-score [1]	composite z-score [2]	composite z-score [3]	z-score [4]	composite z-score [5]	composite z-score [6]	composite z-score [7]	composite z-score [8]	composite z-score [9]	composite z-score [10]
C=C(CCCC)/C(=C/C[C@@H](OC(=O)c1ccncc1)c1cccc(OCCO)c1)c1cnc2ccccc2c1	0.148	0.11	0.563	-0.562 (inactive)	1.52	0.667	1.27	1.56	0.895	1.67
CCCN1C(=O)[C@]2(Cc3ccccc3)N=C(c3ccc(OCCCO)cc3)O[C@@H]2c2ccccc21	1.25	0.206	0.41	-1.41 (inactive)	1.24	1.32	0.642	0.928	0.223	0.808
COc1ccc([Si](C)(C)[C@H]2[C@H](CCn3cc([C@H](O)c4ccccc4)nn3)O[C@@]3(C(=O)N(Cc4ccc(N5CCOC5=O)cc4)c4ccccc43)[C@@H]2C)cc1	-0.215	0.555	0.282	-0.372 (inactive)	-1.23	-2.18	-0.228	-1.54	-0.958	-0.794
O=C1NCC(=O)N2[C@@H]1C[C@@H](C(=O)O)[C@H]2c1ccc(O)cc1	1.41	-0.0052	0.128	-0.22 (inactive)	0.944	1.32	-0.0519	1.37	1.78	0.571
CO[C@H]1O[C@H](CO)[C@@H](OC(=O)c2ccc(Br)cc2)[C@@H]2OC(=O)[C@@H](Cc3ccc4ccccc4c3)C/C=C/C[C@H](Cc3ccc4ccccc4c3)C(=O)O[C@@H]12	0.995	0.463	0.769	-0.83 (inactive)	0.429	0.548	-0.567	0.323	-0.54	0.588
COC(=O)[C@@]1(Cc2ccc(F)cc2)[C@H]2c3cc(C(=O)N4CCCC4)n(CCF)c3C[C@H]2CN1C(=O)c1ccccc1	1.62	1.98	1.02	-1.72 (inactive)	0.876	0.306	-0.0069	0.418	0.555	1.03
CCOc1cc(C(O)C2C=CC3C(=O)N(C4CCCCC4)C(=O)C3N2Nc2ccc(OC)cc2)ccc1O (stereo not given)	0.692	-0.0443	0.913	-0.556 (inactive)	0.423	1.21	0.388	0.741	0.105	0.959
CCOC(=O)C[C@H]1[C@H](OC(=O)Cc2ccc3c(c2)OCO3)[C@@H](NC(=O)C2CCCCC2)c2cc(OCCCO)ccc2N1C(=O)c1ccc2ccccc2n1	0.774	0.034	-0.529	-1.49 (inactive)	1.47	0.72	0.713	1.18	1.65	0.0341
O=C(O)[C@]1(Cc2ccccc2)N=C(c2ccc(OCCCO)cc2)O[C@@H]1c1ccccc1	0.122	0.568	0.926	0.771 (inactive)	-0.74	-1.23	-0.856	-1.07	-1.16	0.848
COc1cc(CO)cc(I)c1O[C@H]1C=C(C(=O)NCCO)C[C@@H](N(Cc2ccc(F)cc2)C(=O)C2CCCO2)[C@@H]1O (stereo not given in full)	0.0885	-0.139	-0.697	-0.0727 (inactive)	0.182	0.1	0.346	0.203	0.208	0.676
O=C1c2ccccc2[C@](Cc2ccccc2I)(C(=O)NCCN2CCOCC2)[C@H](c2ccc(CO)cc2)N1Cc1ccccc1	1.21	1.05	0.345	-0.825 (inactive)	0.712	1.04	0.167	1.04	0.352	0.59
C=CCN1C(=O)[C@]2(CC=C)N=C(c3ccc(OCCCO)cc3)O[C@@H]2c2ccccc21	1.08	0.945	1.1	-0.436 (inactive)	0.506	0.777	0.925	1.18	0.95	1.38
C=CCC(OC(C)=O)[C@@H]1[C@@H](N(Cc2cc3ccccc3o2)C(=O)Cc2ccc(F)cc2)c2cc(OCCCO)ccc2N1C(=O)c1ccc2ccccc2n1 (stereo not given in full)	-0.278	-0.106	0.394	-0.509 (inactive)	-0.0436	-0.497	0.112	-0.255	0.0645	1.2
CCOC(=O)C[C@H]1[C@H](OC(=O)c2ccc(C(=O)c3ccccc3)cc2)[C@@H](NC(=O)c2ccc3ccccc3c2)c2cc(OCCCO)ccc2N1C(=O)c1ccccc1	0.422	0.489	0.17	-0.072 (inactive)	0.734	0.993	0.0993	0.786	0.105	0.007
[N-]=[N+]=Nc1ccccc1C[C@]1(C(=O)NCc2ccccc2)N=C(c2ccc(OCCCO)cc2)O[C@H]1c1ccccc1	1.13	0.966	1.01	0.843 (inactive)	1.09	-0.235	-0.269	0.461	-0.684	0.784
COCCOC(=O)N1C(=O)[C@@]2(c3ccccc31)[C@H](c1ccc(OCCO)cc1)N1[C@H](c3ccccc3)[C@H](c3ccccc3)OC(=O)[C@H]1[C@@H]2C(=O)Nc1nc2ccccc2s1	1.45	-0.223	0.414	0.579 (inactive)	0.967	0.986	0.545	0.852	0.293	0.34
COc1cc(CO)cc(I)c1O[C@H]1C=C(C(=O)NCCO)C[C@@H](NCc2ccccc2F)[C@@H]1O	0.947	-0.28	-0.18	-0.977 (inactive)	1.06	0.417	0.152	0.638	0.239	0.0253

SMILES	composite z-score [1]	composite z-score [2]	composite z-score [3]	z-score [4]	composite z-score [5]	composite z-score [6]	composite z-score [7]	composite z-score [8]	composite z-score [9]	composite z-score [10]
C=CCN1C(=O)[C@@]2(CCC(=O)OC(C)(C)C)N=C(c3ccc(OCCCO)cc3)O[C@H]2c2ccccc21	1.25	0.549	1	0.0157 (inactive)	0.0195	1.13	0.217	0.792	0.116	1.4
C=CCOC(=O)[C@@H]1[C@H]2C(=O)O[C@H](c3ccccc3)[C@H](c3ccccc3)N2[C@H](c2ccc(OCCOC(=O)[C@H]3C[C@H]4C(=O)N[C@@H](CC(C)C)C(=O)N4[C@H]3c3ccc(O)cc3)cc2)[C@@]12C(=O)Nc1ccc(I)cc12	1.25	0.198	-0.093	0.242 (inactive)	1.4	1.32	1.08	1.51	0.931	0.463
CO[C@H]1O[C@H](CO)[C@@H](OC(=O)Nc2ccccc2-c2ccccc2)[C@H](OC(=O)Nc2ccc3c(c2)OCO3)[C@@H]1OC(=O)Nc1ccc2c(c1)OCO2	1.32	0.198	0.679	-1.14 (inactive)	1.05	1.34	0.0757	1.44	0.279	0.691
CC(C)CCC[C@@H](C)[C@H]1CC[C@@]2(C)C3=C(CC[C@]12C)[C@@]1(C)CC[C@H](OC(=O)c2ccc(Br)cc2)C(C)(C)C1CC3 (stereo not given in full)	0.27	-0.153	-0.331	-1.13 (inactive)	0.609	0.55	0.593	0.506	0.391	0.26
C=C[C@@H](COC(C)=O)NS(=O)(=O)c1ccc(Br)cc1	0.549	-0.103	-0.0829	23.4 (active)	0.172	0.444	0.118	0.412	0.77	0.361
O=C1OC[C@@H](c2ccccc2)N2CC(/C=C/c3ccccc3)=CC12 (stereo not given in full)	-0.0726	-0.144	0.537	-0.521 (inactive)	-0.529	-0.511	-2.06	-1.16	-1.15	0.0575
O=C(N1CCCCC1)[C@@]1(Cc2ccccc2)COC(c2ccc(OCCCO)cc2)=N1	1.48	1.11	1.25	0.419 (inactive)	1.44	0.705	-0.153	0.12	-0.275	0.691
COC(=O)Cn1c(C(=O)N2CCCC2)cc2c1C[C@H]1CN(C(=O)c3ccccc3)[C@@](Cc3ccc(F)cc3)(C(=O)OC)[C@@H]21	0.643	0.222	-0.0982	-1.13 (inactive)	-0.134	-0.576	0.588	0.412	-0.181	0.675
C=CC[C@@H](OC(=O)Nc1ccc(OC)cc1)c1ccc(OCCO)cc1	0.468	-0.211	0.979	-0.694 (inactive)	-1.77	-0.711	-1.99	-0.993	-2.37	-2.6
C=C(CCCC)/C(=C/C[C@@H](OC(C)=O)c1ccc(CO)o1)c1cc(C(=O)OC)ccc1OC	0.416	-0.198	-0.549	1.32 (inactive)	1.19	1.13	0.0789	1.4	0.543	0.207
CC(C)C(O)C1C=CC2C(=O)N(C)C(=O)C2N1N(c1ccccc1)c1ccccc1 (stereo not given)	1.09	0.185	0.972	1.06 (inactive)	-0.879	-1.5	-0.381	-0.49	-1.07	1.7
CN(C)CCCNC(=O)[C@@H]1c2ccccc2C(=O)N(Cc2ccc(OC(F)(F)F)cc2)[C@H]1c1ccc(CO)cc1	1.33	-0.115	0.56	0.0681 (inactive)	0.0228	0.887	-0.617	0.351	0.0558	0.561
COc1ccc(C(O)C2C=CC3C(=O)N(c4ccccc4)C(=O)C3N2Nc2ccc(C#N)cc2)c2ccccc12 (stereo not given)	1.2	0.585	0.917	1.8 (inactive)	0.581	0.811	-0.0239	0.733	0.138	0.675
COc1ccc(C(O)C2C=CC3C(=O)N(C)C(=O)C3N2N2CCCCC2)cc1 (stereo not given)	1.23	0.297	0.378	1.33 (inactive)	0.632	1.09	0.579	0.306	0.224	1.31
C=C(CCCC)C(=O)CC[C@@H](OC(=O)c1ccccc1-c1ccccc1C(=O)O)c1cccc(OCCO)c1	1.13	-0.302	-0.353	2.89 (inactive)	0.946	0.297	-0.0833	0.556	0.339	1.2
CC(C)c1ccc(NN2C(C(O)c3ccco3)C=CC3C(=O)N(c4ccccc4)C(=O)C32)cc1 (stereo not given)	1.02	0.978	1.09	0.165 (inactive)	0.783	1.3	0.0401	1.22	0.191	1.14
